High-throughput results deposited in PubChem by National Center for Advancing Translational Sciences (NCATS).
The list is not random: actives were taken first. Their share in the collection is about 1.8%.
hERG WT inh – KCNH2 (human, wildtype) channel inhibition | Q12809 | U2OS, BacMam KCNH2, thallium flux FluxOr; stronger effect = lower value | activity change, % at 1.84 µM | 340,000 compounds, 0.37% hits | AID 720551;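 active means maximum activity change below -70%; inconclusive means maximum activity change between -70% and -50%; inactive means maximum activity change above -50%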; further: on the % scale 0 is the no-effect control and ±100 the full control effect
Target sequence (Q12809 whole entry, looked up): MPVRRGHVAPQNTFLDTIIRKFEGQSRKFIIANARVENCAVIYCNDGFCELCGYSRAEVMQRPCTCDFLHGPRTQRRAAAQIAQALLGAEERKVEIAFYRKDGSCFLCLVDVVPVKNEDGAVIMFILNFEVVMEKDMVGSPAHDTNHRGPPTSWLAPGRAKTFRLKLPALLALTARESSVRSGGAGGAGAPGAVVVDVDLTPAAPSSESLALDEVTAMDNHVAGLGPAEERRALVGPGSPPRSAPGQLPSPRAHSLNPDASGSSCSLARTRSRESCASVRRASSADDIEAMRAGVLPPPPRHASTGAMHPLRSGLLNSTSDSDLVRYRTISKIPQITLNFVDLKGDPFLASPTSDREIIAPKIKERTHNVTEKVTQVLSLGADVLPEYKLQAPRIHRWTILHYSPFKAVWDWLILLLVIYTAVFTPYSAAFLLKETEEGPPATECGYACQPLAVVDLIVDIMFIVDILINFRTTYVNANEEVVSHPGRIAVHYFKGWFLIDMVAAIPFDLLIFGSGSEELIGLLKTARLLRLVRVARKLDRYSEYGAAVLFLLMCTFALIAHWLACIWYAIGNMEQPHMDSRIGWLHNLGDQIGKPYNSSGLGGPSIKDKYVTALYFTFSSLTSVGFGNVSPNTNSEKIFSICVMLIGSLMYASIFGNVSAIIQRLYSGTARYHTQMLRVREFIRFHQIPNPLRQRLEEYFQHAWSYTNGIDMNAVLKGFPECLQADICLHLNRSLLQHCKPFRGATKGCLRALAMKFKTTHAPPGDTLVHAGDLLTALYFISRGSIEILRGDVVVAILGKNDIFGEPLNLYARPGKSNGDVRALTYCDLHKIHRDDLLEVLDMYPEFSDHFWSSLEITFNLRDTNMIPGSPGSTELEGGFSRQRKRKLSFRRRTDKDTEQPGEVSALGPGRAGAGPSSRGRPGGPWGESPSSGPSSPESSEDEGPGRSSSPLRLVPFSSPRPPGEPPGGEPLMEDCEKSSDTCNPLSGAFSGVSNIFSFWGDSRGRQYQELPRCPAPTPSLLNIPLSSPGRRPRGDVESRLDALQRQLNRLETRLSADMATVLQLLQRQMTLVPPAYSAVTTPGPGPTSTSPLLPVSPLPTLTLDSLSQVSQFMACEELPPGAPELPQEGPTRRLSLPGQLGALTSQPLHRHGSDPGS
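U2OS cells transduced with wild-type KCNH2 virus are loaded with FluxOr dye for 45 min, and thallium flux is measured in kinetic reads before and after stimulation buffer. Rate constants are normalized to DMSO controls.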
KCNH2 3.1 block – inhibitors of human KCNH2 3.1 potassium channel isoform | U2OS KCNH2 3.1, thallium flux FluxOr; stronger effect = lower value | activity change, % (tested at about 1.8 µM) | 340,000 compounds, 0.95% hits | AID 720553;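 active means maximum activity change below -70%; inconclusive means maximum activity change from -70% to -50%; inactive means maximum activity change above -50%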;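 further: thallium influx rate constant from kinetic fluorescence after stimulation buffer; on the % scale 0 is the no-effect control and ±100 the full control effect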
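Steps: virus added to U2OS suspension (4 h, RT, dark); medium with 10% FBS added, cells plated, 37 C overnight; FluxOr/Red40 loading buffer 45 min RT; stimulation buffer, 2 min kinetic read; rate constant normalized.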
ALOX12 inh – inhibitors of human 12S-lipoxygenase ALOX12; purified 12hLO, xylenol orange hydroperoxide absorbance; 580,000 compounds, 1.1% hits; AID 1671190; Potency, µM (doses to about 108 µM), for the others: at the highest dose activity change, negative = inhibition, usual class: inhibitors; further: potency means the concentration at half of the fitted maximal effect; on the % scale 0 is the no-effect control and ±100 the full control effect
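Purified human 12hLO (150 nM final) in 25 mM Hepes, 0.01% Triton X-100, pH 7.0 was preincubated 15 min at room temperature with compound. Then 40 uM arachidonic acid was added, 30 min. Hydroperoxide was read by Fe-XO absorbance ratio 573/405 nm.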
A-T KAP1 phos – potential ataxia-telangiectasia treatment. Potency, µM (doses to about 57.5 µM), inactives show at the highest dose activation, usual class: activators. 320,000 compounds, 0.19% hits. F2112 A-T fibroblasts, KAP-1 phosphorylation AlphaLISA; neocarzinostatin DNA damage 30 min before lysis; further: potency means the concentration at half of the fitted maximal effect; % of control where 0% means no effect; nearly all actives have a fitted effect of over 45% in size
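hTERT-immortalized A-T patient fibroblasts (F2112), 500 cells/well in OPTI-MEM, 1% FBS, got compounds for 60 min, then NCS for 30 min at 37C. Lysates were then assayed for phospho-KAP-1 by AlphaLISA (anti-pKAP1 donor, anti-KAP1 acceptor beads), 6 hr at 25C.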
* hit, by the source's call; u = inconclusive; x = not tested or not shown; ! = not active in a repeat; [ ] = another dose, or the depositor's remark. Unless noted, the call rests on the fitted dose curve; in most records, active means well fitted curve in the direction sought with a large enough effect; inconclusive means small, poorly fitted or top-dose-only effect, or another doubt; inactive means no such curve, though single readings can be large; an effect the other way counts as inactive or inconclusive.

SMILES	hERG WT inh	KCNH2 3.1 block	ALOX12 inh	A-T KAP1 phos
CC(C)c1ccc2oc(=O)cc(CN3CCCCC3)c2c1	7	19	u	35µM*
Cc1cccc(CN2C(=O)/C(=C\c3ccc(C(=O)NCCN4CCOCC4)cc3)Sc3ccccc32)c1	-5	-81*	x	-3%
NC(=O)COc1ccc(C(=O)NCC2(c3ccccc3)CCC2)cc1	x	x	10%	x
CCOC(=O)CC(=O)CSCC(=O)Nc1ccc(C)cc1	-8	-75*	u	4%
CC(C)CN1C(=O)/C(=C/c2ccco2)NC1=S	-8	-5	28µM*	-1%
CN1CCN(CC(C#N)C(O)c2ccncc2)CC1 (stereo unspecified)	x	x	-2%	x
COC(=O)c1ccc(Cn2cnc3c(cnn3-c3ccc(Cl)cc3)c2=O)o1	-7	-75*	-20%	-8%
COc1ccc(CNC(=S)NC(C)CCc2ccccc2)cc1 (stereo unspecified)	-2	-5	40µM*	13%
Fc1cccc(Cc2c(-c3ccco3)nc3ccc(Br)cn23)c1	x	x	-114%	x
Fc1ccc(-n2cc(CNCCc3cccnc3)c(-c3ccccc3Cl)n2)cc1	70	-74*	0%	3%
O=[N+]([O-])c1ccc(/C=C/C2=NN(c3ccccc3)C(c3ccco3)C2)cc1 (stereo unspecified)	u	-100*	u	4%
O=C(/C=C/c1ccc2c(c1)OCCCO2)c1ccccc1O	0	9	-9%	18%
S=c1[nH]nc(C2CCCCC2)n1/N=C/c1ccc(Br)cc1	2	13	1%	13µM*
c1ccc(CN(CC2=NCCN2)c2ccccc2)cc1	8	-19	5%	9%
O=C(NCCc1nc2ccccc2[nH]1)/C(=C/c1ccc2c(c1)OCO2)NC(=O)c1ccccc1Cl	u	-77*	-18%	3%
CN(C)c1ccc(CN2CCCCCC2)cc1	14	-3	-1%	-8%
O=C1N/C(=N/Nc2ccccc2)S/C1=C\c1ccccc1	-6	9	5.6µM*	-10%
O=C(c1ccc(Cl)cc1)N1CCN(c2ccnc3cc(Cl)ccc23)CC1	-10	-87*	-1%	-2%
O=c1c(N2CCc3ccccc3C2)csc2ccc(Br)cc12	x	x	40µM*	x
CC1(C)C2CC=C(/C=N/NC(=S)NCc3ccccc3)C1C2 (stereo unspecified)	x	x	35µM*	x
CCC(C)Sc1cc(-c2nc3ccc(C)cn3c2NCc2ccccc2)ccc1OC (stereo unspecified)	u	-102*	27%	x
C=CCn1c(Cc2ccccc2)n[nH]c1=S	-10	5	u	4%
Cc1ccc(C)c(N2CCN(CCCNC(=O)CCC(=O)N3CCOc4ccc(Cl)cc43)CC2)c1	x	x	-20%	10%
CC(Cc1ccccc1)=NNc1ccc([N+](=O)[O-])cc1[N+](=O)[O-]	19	-1	-11%	x
Nc1c(Cl)cc(N=Cc2ccc(Cl)cc2Cl)cc1Cl	x	x	0%	x
SMILES	hERG WT inh	KCNH2 3.1 block	ALOX12 inh	A-T KAP1 phos
CN1CCc2cc3c(c4c2[C@H]1[C@H](O)c1ccccc1-4)OCO3	-6	1	-19%	-15%
Fc1ccc(-n2cc(CNCCc3ccncc3)c(-c3ccccc3Cl)n2)cc1	22	11	-4%	8%[11.5 µM]
Cc1oc(-c2ccccc2)nc1C(=O)NCc1ccc(F)cc1	x	x	-14%	x
COc1ccc(C2=Nn3c(nnc3-c3ccccc3OC)SC2)cc1OCC1CC1	x	x	35µM*	-11%
CCOc1ccccc1CN1CCCN(S(C)(=O)=O)C(c2ccccc2)CC(=O)NCC1 (stereo unspecified)	x	x	-1%	x
CCn1c(N2CCN(CC(N)=O)CC2)nc2c1c(=O)[nH]c(=O)n2C	x	x	-2%	x
Cc1nc2ccccc2cc1C(=O)NCc1ccccc1	-5	6	98%	x
Cc1ccc(Nc2nc(N)nc(CN3CCN(Cc4ccc5c(c4)OCO5)CC3)n2)cc1C	u	-104*	-3%	1%
COc1ccc(-c2c(-c3ccc(OCCN4CCC(C(N)=O)CC4)cc3O)n[nH]c2C)cc1	x	x	-7%	x
O=C(c1cccc(S(=O)(=O)N2CCOCC2)c1)N(Cc1ccc(F)cc1)Cc1ccco1	42	-135*	-8%	7%
CCOC(=O)N1CCN(Cc2nc(N)nc(Nc3ccc(OC)cc3)n2)CC1	10	-32	2%	-7%
O=C1C2CCCN2C(=O)N1Cc1coc(-c2cccc(Cl)c2)n1 (stereo unspecified)	x	x	-7%	x
Cc1ccc(Nc2nc(N)nc(CN3CCN(Cc4ccc5c(c4)OCO5)CC3)n2)c(C)c1	7	u	-16%	1%
Cn1c(COc2ccccc2)nnc1SCC(=O)c1cccc([N+](=O)[O-])c1	-6	-92*	-13%	-1%
COC(=O)C(NC(=O)c1cccnc1Cl)C(C)C (stereo unspecified)	-120*	8	0%	1%
O=C(NCc1cccc(Cl)c1)c1ccc(-n2ccnc2)c2ccoc12	x	x	40µM*	x
FC(F)(F)c1cnc(NNC(=S)Nc2ccc(Cl)cc2)c(Cl)c1	-4	-7	45µM*	-8%
Clc1ccc2nc(-c3ccco3)c(Cc3ccccc3)n2c1	x	x	18µM*	x
COCc1cnc2c(c1SCC(=O)Nc1ccccc1F)c(=O)n(C)c(=O)n2C	x	x	-36%	x
COc1cc(C2CC(=O)N3CN(c4ccc(C)cc4)CSC3=C2C#N)cc(Br)c1O (stereo unspecified)	x	x	1.3µM*	x
COc1ccc(-c2cc(C(=O)NC3CCNCC3)c3c(C)nn(-c4ccccc4)c3n2)cc1	x	x	25µM*	x
COc1ccc(NC(=O)c2ccccc2)cc1NS(=O)(=O)c1ccc(F)cc1	6	18	14%	1%
Cc1ccc(S(=O)(=O)CS(=O)(=O)c2ccc(C)cc2)cc1	-3	x	7%	x
Cc1cccc(C)c1NC(=S)NC(C)CCc1ccccc1 (stereo unspecified)	3	9	40µM*	11%
O=C(c1ccccc1)N1CCC2(CN[S+](=O)([O-])c3ccccc3N2)C1 (stereo unspecified)	x	x	22%	x
SMILES	hERG WT inh	KCNH2 3.1 block	ALOX12 inh	A-T KAP1 phos
CCCC(O)(c1ccc(CC)cc1)C(CN1CCOCC1)c1ccccc1 (stereo unspecified)	7	-6	u	32µM*
CCC(C)Sc1cc(-c2nc3cc(C)ccn3c2NC2CCCCC2)ccc1OC (stereo unspecified)	38	-5	u	29%
O=C(C1CCCN(c2nc(-c3ccccc3)nc3c2CCC3)C1)N1CCCNCC1 (stereo unspecified)	x	x	-3%	x
CC(C)c1noc(-c2cn(C3CCCN(C(=O)c4ccc(F)c(Cl)c4)C3)nn2)n1 (stereo unspecified)	x	x	18%	x
Oc1c(CN2CCOCC2)ccc2ccccc12	8	-6	45µM*	4%
Cc1ccc(C(=O)NC(=S)NNC(=O)COc2ccccc2C)cc1	6	-11	-26%	1%
CCOC(=O)c1cnc(SCc2cccc3ccccc23)nc1N	-16	-133*	0%	11%
CCC(C)NC(=S)Nc1cccc(C)c1 (stereo unspecified)	x	x	-8%	x
O=C(c1ccc(F)cc1)c1ccc(N2CCCC2)cc1	-6	-7	32µM*	9%
COc1ccc(C(=O)NCCc2cc3ccc(C)c(C)c3[nH]c2=O)cc1OC	-11	-111*	-2%	-2%
CC(C)(C)c1ccc(C(=O)NNC(=S)NCC2CCCO2)cc1 (stereo unspecified)	-11	6	38%	-5%
C/C(=N/Nc1ccccc1)c1ccc(Cl)s1	x	x	5µM*	x
